Results taken from ChEMBL document CHEMBL3988442, “University of Dundee, Small-Polar-MMV Screening Library” (2021).
Among all 48,000 compounds or so, about 13,000 (27%) showed an effect of 50% or more. The list shows a part of the results.

What follows are molecules tested on Wolbachia pipientis (assay: Anti-Wolbachia Cell-Based Screen). Settings: 5 µM.
Type: functional
Parameters: scale not given: in the data most compounds retested in dose-response had high values

SMILES	Percent Effect [%]
Cc1nc(CN(C)Cc2cn[nH]c2-c2ccc(F)cc2)c[nH]1	20.15
O=C(c1ccc2[nH]cnc2c1)N1CCC(Oc2cccnc2)CC1	-0.01073
CCCC(N)CNS(=O)(=O)Cc1cccc(C#N)c1.Cl (centres undefined)	-1.555
CC(Cn1cccn1)NC(=O)Nc1ccc(N2CCCCC2)nc1 (centres undefined)	-23.5
CCn1c(CN(C)C)nnc1C1CCN(Cc2ccc(Cl)cc2)CC1	-12.39
Cc1nc(N(C)C)ncc1C(=O)N(Cc1ccncc1)CC1CCCO1 (centres undefined)	-9.755
Cc1cnc(N2CC3(CCN(C(=O)c4cccnc4)C3)C2)nc1.O=C(O)C(F)(F)F	-3.598
CCCc1nn(C2CCN(C3CC3)C2=O)c(=O)o1 (centres undefined)	-0.5192
CCc1nc(CN(CCc2ccccc2)C2CCN(C)CC2)no1	22.84
Cc1ccc(CN2Cc3ccnn3CC(C(=O)NCC3CC3)C2)o1.O=C(O)C(F)(F)F.O=C(O)C(F)(F)F (centres undefined)	99
NC(=O)NCCC(=O)N1CCC(c2cc(-c3ccccc3Cl)n[nH]2)CC1	-13.9
CN(C)C(=O)CCCNC(=O)C(c1cccc(F)c1)N(C)C (centres undefined)	-9.864
CN(C)Cc1cnc2n1CCN(Cc1ccsc1)CC2.O=C(O)C(F)(F)F.O=C(O)C(F)(F)F	-11.04
COCCN1Cc2nccn2CC(COCc2csc(C)n2)C1.O=C(O)C(F)(F)F.O=C(O)C(F)(F)F (centres undefined)	102.1
COc1ccc(F)c(CN2CCCC3(CCN(C4CCOCC4)C3)C2)c1 (centres undefined)	-3.304
Cc1ccccc1OCC(=O)N1CC[C@]2(C[C@@H](OCC3CC3)CO2)C1	14.13
COCCN1CCCCC12CC(=O)N(c1ccccc1OC)C2.O=C(O)C(F)(F)F (centres undefined)	105
CC(C)NCc1cccnc1N1CCN(c2ccccn2)CC1	-3.713
Fc1ccccc1CC1CCN(Cc2ccccn2)CC1	-1.082
CC(NCc1c(C(C)C)nn(C)c1N(C)C)C(=O)NC1CCCC1.Cl (centres undefined)	-15.88
Cc1nnc2n1CCN(CCC(=O)Nc1sccc1C#N)C2	5.791
CC[C@@H]1N(Cc2ccc(C)s2)CCC[C@]12CCC(=O)N2C.O=C(O)C(F)(F)F	100.7
Cc1cc(C)c(CNC(=O)N2CCC(N3CCCCC3)CC2)c(=O)[nH]1	-48.68
COCCCN1C(=O)CC[C@H]2CN(c3cnc4ccccc4n3)CC[C@H]21	2.221
C=C(C)COc1ccccc1CNC(CC)c1ccnn1C (centres undefined)	-26.14

SMILES	Percent Effect [%]
O=C(c1ccsc1)N1CCC(Nc2cccnn2)CC1	95.56
CCNC(=O)Nc1cccc(F)c1C(=O)NC1CCCC1	2.869
Cc1cc(C)c(C(=O)Nc2cccc(CN3CCC(CO)CC3)c2)o1	132.4
COc1cccc(C(=O)NCC2CCN(C(=O)c3ccoc3)CC2)c1	-1.127
O=C(Nc1cnn(Cc2ccc(Cl)cc2)c1)N[C@@H]1C=C[C@H](CO)C1	-9.454
c1cc(CNc2ccc(-c3nc(C4CC4)no3)cn2)no1	-4.81
O=C(O)C(F)(F)F.O=C1CC[C@H]2[C@H](CCN2c2ccccn2)N1CC1CCOCC1	-16.88
COCC(O)CN1CC(C)(C)CN(C(=O)CCc2ccccc2)CC1=O (centres undefined)	110.7
C/C(=C/c1ccccc1)CNCc1cccc(C(N)=O)c1	-6.417
CS(=O)(=O)N[C@@H]1CN(Cc2ccccc2)C[C@@H]2CCCO[C@@H]21	-3.887
O=C1OCCN1CCS(=O)(=O)c1cccc(Cl)c1	-8.046
O=C(NCc1cccnc1)C1=NOC2(CCN(S(=O)(=O)C3CC3)C2)C1 (centres undefined)	-5.335
Cc1cc(C)nc(NC2CCCN(CCCc3ccccc3)C2)n1 (centres undefined)	120.4
CC(=O)N[C@H]1CCN2C(=O)[C@@H](Cc3c[nH]c4ccccc34)NC(=O)[C@H]12	-9.075
CC(C)c1nn(C)c(N(C)C)c1CNCCC(=O)NC1CCCCC1	102.1
O=C(NCC(F)(F)C(F)F)c1cccnc1	-7.591
CC1CN(Cc2cccc(C#N)c2)CCN1c1ccc2nncn2n1 (centres undefined)	-2.779
COCCn1cc(CC(=O)Nc2nc3c(s2)CCC3)c2ccccc21	108.7
CC1CCC(NS(=O)(=O)CC(=O)Nc2ccc(N3CCCC3)cn2)CC1 (centres undefined)	-1.172
CCOCC1COCCC12CCN(C(=O)C1=CCCC1)CC2 (centres undefined)	-18.23
CCOc1cc(C)nc(N2CCN(C(=O)c3ccc[nH]3)CC2)n1	-4.872
CNC(=O)c1ccc(Cn2ccnc2S(C)(=O)=O)cc1	-4.025
Cc1ccoc1C(=O)N1CCc2ncnc(-c3cnn(C)c3)c2CC1	95.42
Cn1cc(N2CC3(CCN(S(C)(=O)=O)C3)CC2=O)cn1 (centres undefined)	-6.805
Cc1ccc(-c2csc(-c3cccc(C(=O)O)c3)n2)cc1	-9.33

SMILES	Percent Effect [%]
O=C1CC(N(C(=O)c2ccc(Oc3ccccc3)cc2)C2CC2)C(=O)N1 (centres undefined)	-10.84
COc1ccccc1-c1cc(NC(=O)CCS(=O)(=O)C2CCCC2)[nH]n1	7.035
CS(=O)(=O)c1snnc1C1CCN(Cc2ccncc2)CC1	-7.486
CSC(C)C(=O)NCCCc1cc(N)n(-c2ccccc2)n1 (centres undefined)	6.591
O=C(NC1CCCN(CCCc2ccccc2)C1)C1=CCCCC1 (centres undefined)	81.9
CC(C)c1nccn1C(C)C(=O)N1CCN(c2ccccc2Cl)CC1 (centres undefined)	-35.17
O=C(c1cscn1)N1CCC2(CCN(Cc3nccs3)CC2)CC1	-43.87
O=C(NCCCO)Nc1cnc2cc(Cl)ccc2c1O	96.93
CSCC(C)(O)CNc1cccc(F)c1C(C)=O (centres undefined)	5.644
Cc1cc(C)c(CNC(=O)C2CCCN(c3cnccn3)C2)c(=O)[nH]1 (centres undefined)	0.7586
Cc1nc(NC(=O)NCc2nc3cccc(C)c3n2C)oc1C	43.9
O=C(CNCc1ccccc1Cn1cccn1)Nc1cnccn1	109.9
CN1CC(Oc2ccccc2)=NC(SCC(=O)Nc2ccc(Cl)cc2)=N1	11.53
CC(=O)c1cc(C(=O)N2CCC(CC(C)C)C2)c(=O)[nH]c1C (centres undefined)	6.103
CCN(C(=O)Nc1cccnc1OC)C1CC1	-1.512
CCc1n[nH]c(C2CN(C(=O)c3ccsc3)CCO2)n1 (centres undefined)	-7.314
Cc1n[nH]c(C)c1NC(=O)CN1CCN(c2nccs2)C(C)C1 (centres undefined)	95.63
CNS(=O)(=O)CC(=O)N1CCC(c2ccc(F)c(F)c2)CC1	-2.799
Cc1nc(C)c(CC(=O)NCc2ccc(F)cc2F)s1	12.14
Cn1c2c(c(=O)n1C)CN(C(=O)c1ccsc1)CCC2	-11.42
OC[C@@H](O)CN(CCC(F)(F)F)c1ncc(Br)cn1	8.436
COc1cccc(OCc2cc(C(=O)NC[C@@H]3CCCN3)n[nH]2)c1	-13.46
CS(=O)(=O)N1CCC(c2nc3ccc(-c4cccc(F)c4)cn3n2)CC1	121.7
Cn1ncc2c1C(COCC1CC1)CN(C(=O)c1ccoc1)C2 (centres undefined)	107.9
Cc1cccc(N2CCN(C(=O)CN3CCN(CCO)CC3)CC2)c1	-11.5

SMILES	Percent Effect [%]
CS(=O)(=O)NC1CCCN(C(=O)Nc2cccnc2N2CCCC2)C1 (centres undefined)	111.1
CCn1ncc(-c2cc(C(F)F)n3nc(CCC(=O)O)nc3n2)c1C	94.49
Clc1cnccc1N1CCCOCC1	1.077
Cc1cccc2cc(C(=O)N3CCSCC3)n(C)c12	-17.56
Cn1cc(-c2ncnc3c2CCN(C(=O)c2cnccn2)CC3)cn1	113
CCc1n[nH]c(C2CN(C(=O)c3cc(C4CC4)on3)CCO2)n1 (centres undefined)	117.8
CC(C)Cn1ccc2c(NC(=O)c3n[nH]c4c3CCC4)cccc21	106.4
O=C(NC1CC1)C1CCN(Cn2nc(-c3ccccc3)oc2=O)CC1	10.01
Cc1cccc(OC2CCN(C(=O)Cn3ccc4ccccc43)CC2)n1	1.872
CCn1c(CN(C)C)nnc1C1CCN(c2nccc(NC)n2)CC1	-2.442
c1cc(CN2CCC(n3cc(CN4CCCC4)nn3)CC2)cs1	0.307
CC(NC(=O)N1CCN(c2ccc(Cl)cc2)CC1)C(=O)N1CCSCC1 (centres undefined)	-1.833
CCN(Cc1ccco1)C(=O)NCc1nnc2n1CCCCC2	0.3449
Cc1cnn(CC2CCCN2CC(=O)N(C)Cc2ccco2)c1 (centres undefined)	-7.327
CCc1n[nH]c(C2CN(Cc3nccn3CC)CCO2)n1 (centres undefined)	-1.514
CC(C)Sc1ccc(C(C)Nc2nc3c(cnn3C)c(=O)[nH]2)cc1 (centres undefined)	-4.166
COc1ccc(Nc2ccc(C#N)cn2)cc1N1CCCC1=O	-10.87
CCCS(=O)(=O)N1CCC2(CC1)CC(N1CCCC1)c1ccccc12.O=C(O)C(F)(F)F (centres undefined)	11.6
CN1CCN(c2nc(O)cc(Cc3ccccc3F)n2)CC1	156.6
Cc1cnn(CCNCc2c(C)nn(-c3ccccc3)c2C)c1	2.27
Cc1cc(C(F)(F)F)cc(=O)n1Cc1nc(C(C)C)no1	99.71
O=C(c1ccc2nccn2c1)N1CCCC1c1noc(C2CC2)n1 (centres undefined)	1.976
CCc1ccc(C(=O)N2CCCC3(CCCC(=O)N3C)C2)cc1 (centres undefined)	97.96
CSCCC(=O)N1CCCC(n2ccnc2)C1 (centres undefined)	98.51
